Results published in PubChem BioAssay (NCATS).
Values joined by “and” are separate entries in the source; they are usually repeats but may differ in a detail not shown here. Identical values can stand only once. Results filed as inconclusive are left out. Active and inactive are the calls of the source. Calls follow the shape of the full dose curve.

Assay: Primary qHTS to identify inhibitors of SARS-CoV-2 cell entry (AID 1645846); also: nearly all actives have a fitted effect of over 45% in size
Conditions: SARS-CoV-2 pseudovirus cell entry assay, luminescence; activity change, negative = inhibition: at 57.1 µM (top of the series) unless noted; series mostly up to 57.1 µM
Text: Assay Provider: Wei Zheng, Ph.D.
National Center for Advancing Translational Sciences, National Institute of Health, Rockville, MD.
SARS-CoV-2 spike protein, within the viral envelope, mediates viral attachment and infection of host cells. The SARS-CoV-2 spike protein specifically binds to the host receptor ACE2 (Angiotensin-converting enzyme 2). This interaction promotes endocytosis of the viral particle, additional events lead to viral-host cell membrane fusion and release of the viral contents, allowing viral replication.
While SARS-CoV-2 requires BSL-3 facilities for live virus work, pseudotyped partices (PP) that incorporate SARS-CoV-2 spike proteins without replication elements could facilitate studies on viral entry mechanisms in a BSL-2 setting. This PP cell entry assay could also enable screening of small molecule compound libraries in BSL-2 setting to identify inhibitors of SARS-CoV-2 cell entry.
PROTOCOL TABLE (format as described by Inglese J, Shamu CE and Guy RK. 2007)
SEQUENCE No. (e.g., 1, 2, 3, etc.); […] (e.g., Cells, Incubation, Reagent, etc.); VALUE and DESCRIPTION.
1. Cells. Seed 1500 HEK293-ACE2 cells (Expi293F with stable expression of human ACE2) in 2 uL/well media (DMEM, 10% FBS, 1x L-glutamine, 1x Pen/Strep, 1 ug/ml puromycin) in white 1536-well assay plates (Greiner #782073).
2. Incubation. Incubate at 37C with 5% CO2 overnight (~16 h).
3. Compounds. Dispense 23 nL/well compounds in DMSO via pin transfer.
4. Incubation. Incubate for 1 hr at 37C 5% CO2.
5. Reagent. Dispense 2 uL/well of SARS-CoV-2-S pseudotyped particles. [a] PPs are produced with murine leukemia virus pseudotyping. [b] SARS-CoV-2-S is Wuhan-Hu-1 sequence (BEI #NR-52420) with C-terminal 19 amino acid truncation.
6. Centrifuge. […]
7. Incubation. Incubate at for 48 hr at 37C 5% CO2
8. Centrifuge. Remove supernatant with gentle centrifugation using a Blue Washer (BlueCat Bio).
9. Reagent. Dispense 4 uL/well of Bright-Glo Luciferase detection reagent (Promega #E2620).
10. Incubation. Incubate for 5 min at room temperature.
11. Detection. Read luminescence signal (Viewlux plate reader, PerkinElmer). Data was normalized with wells containing SARS-CoV-2-S PP as 100%, and wells containing bald PP (no fusion protein) as 0%.
Potency is read from the fitted curve at half-maximal effect.

Compound	activity change, negative = inhibition	Potency	outcome
C[C@]12CC[C@@H]3c4ccc(O)cc4CC[C@H]3[C@@H]1C[C@@H](O)[C@@H]2O	-20% and -12.5%		
CCOC(=O)c1ncn2c1CN(C)C(=O)c1c(I)cccc1-2		inactive	
C/C(=C(\CCOP(=O)(O)O)SC(=O)c1ccccc1)N(C=O)Cc1cnc(C)nc1N			inactive [at 5.25 µM]
C#CC1(O)CC[C@H]2[C@@H]3CCC4=CCCC[C@@H]4[C@H]3CC[C@@]21C (stereo not given in full)		inactive	
CN(C)CCOC(c1ccccc1)c1ccccc1	-13.9%		
Cc1ccc(N(CC2=NCCN2)c2cccc(O)c2)cc1	-6.91% and 2.72%		
Cc1ccc2c(Cl)cc(Cl)c(O)c2n1		inactive	
CCOCCOC(=O)/C=C/c1ccc(OC)cc1		inactive	
CC1(C)S[C@@H]2[C@H](N=CN3CCCCCC3)C(=O)N2[C@H]1C(=O)O	0.13%		
CC(C)(O)C(Cl)(Cl)Cl		inactive	
CCN(CC)C(=O)Nc1ccc(OCC(O)CNC(C)(C)C)c(C(C)=O)c1 (stereo not given)	-2.7%		
CCOC(=O)Nc1ccc(NCc2ccc(F)cc2)nc1N	-22.5%		
CCn1c(=O)c2c(nc(C=Cc3ccc(OC)c(OC)c3)n2C)n(CC)c1=O		inactive	
Nc1ccn(C2CO[C@H](CO)O2)c(=O)n1 (stereo not given in full)		inactive	
CCN[C@H]1C[C@H](C)S(=O)(=O)c2sc(S(N)(=O)=O)cc21	-17.9%	inactive	
C#C[C@]1(O)CC[C@H]2[C@@H]3CCc4cc(OC)ccc4[C@H]3CC[C@@]21C		inactive	
CCCCCCc1ccc(O)cc1O	-11.8%		
CCN(CC)C(=O)C1CN2CCc3cc(OC)c(OC)cc3C2CC1OC(C)=O (stereo not given)		inactive	
CC(CC(C(N)=O)(c1ccccc1)c1ccccc1)N(C)C (stereo not given)	-7.18%		

Compound	activity change, negative = inhibition	Potency	outcome
CCOC(=O)c1ccc(OC(=O)CCCCCN=C(N)N)cc1		inactive	
O=C(CCCN1CCC(n2c(=O)[nH]c3ccccc32)CC1)c1ccc(F)cc1		inactive	
N=C(N)c1ccc(OCCCOc2ccc(C(=N)N)cc2)cc1	-8.76%		
CC(C)NCC(O)COc1ccc(COCCOC(C)C)cc1 (stereo not given)		inactive	
CC(C(=O)O)c1ccc2c(c1)Cc1cccnc1O2 (stereo not given)	-13.6%		
O=C(Oc1cccc2cccnc12)c1ccccc1		8.91 µM (active)	
CCCCCCCCCCCCCCCC[N+](C)(C)Cc1ccccc1		17.8 µM (active)	
CCC(=O)O[C@H]1CC[C@H]2[C@@H]3CCC4=CC(=O)CC[C@]4(C)[C@H]3CC[C@]12C		inactive	
c1ccc(CN(CC2=NCCN2)c2ccccc2)cc1		inactive	
O=c1[nH]cnc2c1ncn2[C@@H]1O[C@H](CO)[C@@H](O)[C@H]1O		inactive	
Cc1nnc(C(=O)NC(C)(C)c2nc(C(=O)NCc3ccc(F)cc3)c(O)c(=O)n2C)o1	-86.5% and -69.6%		
CCCc1nc(C)c2c(=O)[nH]c(-c3cc(S(=O)(=O)N4CCN(CC)CC4)ccc3OCC)nn12	-31% and -14%		
CC1(C)[C@@H]2CC[C@@]1(C)C(=O)C2		inactive	
CC(=O)Nc1ccc(S(=O)(=O)Nc2ccc([N+](=O)[O-])cc2)cc1		inactive	
Oc1c(Cl)cc(Cl)cc1Sc1cc(Cl)cc(Cl)c1O		20 µM (active)	
CC(=O)OCC(=O)[C@@]12N=C(C)O[C@@H]1C[C@H]1[C@@H]3CCC4=CC(=O)C=C[C@]4(C)[C@H]3[C@@H](O)C[C@@]12C	-14%	inactive	
C[C@H](N)C(=O)N[C@@H](C)C(=O)NC1[C@H]2CN(c3nc4c(cc3F)c(=O)c(C(=O)O)cn4-c3ccc(F)cc3F)C[C@@H]12 (stereo not given in full)	-23%		
C[C@H](N)[C@H](O)c1cccc(O)c1	1.07%		
O=C(c1ccc(F)cc1)C1CCN(CCn2c(=O)[nH]c3ccccc3c2=O)CC1	-1.25%		
